This note sets out measurements from PubChem BioAssay (NCATS).

Experiment [1] has as its target Glutathione peroxidase 1 (Homo sapiens) (UniProt P07203). Kind of experiment: Primary qHTS Assay for Inhibitors of Recombinant Selenoprotein Glutathione Peroxidase 1 (GPX1) (AID 1845191). Further: nearly all actives have a fitted effect of over 65% in size. On activity, negative = inhibition: on the % scale 0 is the no-effect control and ±100 the full control effect. The gist of the method: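 Recombinant GPX1 (10 nM final) was preincubated with compound for 30 min at room temperature, then reacted with 1 mM GSH, 0.5 mM CHP, 0.5 mM NADPH and 100 nM glutathione reductase; NADPH fluorescence (340/450 nm) was read at 0 and 15 min.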

Experiment [2] deals with Phospholipid hydroperoxide glutathione peroxidase GPX4 (Homo sapiens) (UniProt P36969). Kind of experiment: Primary qHTS Assay for Inhibitors of Recombinant Selenoprotein Glutathione Peroxidase 4 (GPX4) (AID 1845192). Further: nearly all actives have a fitted effect of over 65% in size. The procedure, abridged: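 GR-coupled readout: 100 nM GR, 1 mM GSH, 0.5 mM NADPH; NADPH fluorescence (ex 340/em 450 nm) read at t=0 and after 15 min RT. GPX4 200 nM, preincubated 30 min with compound; substrate 0.5 mM CHP.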
Phospholipid hydroperoxide glutathione peroxidase GPX4 (Homo sapiens), sequence (P36969 whole entry, looked up): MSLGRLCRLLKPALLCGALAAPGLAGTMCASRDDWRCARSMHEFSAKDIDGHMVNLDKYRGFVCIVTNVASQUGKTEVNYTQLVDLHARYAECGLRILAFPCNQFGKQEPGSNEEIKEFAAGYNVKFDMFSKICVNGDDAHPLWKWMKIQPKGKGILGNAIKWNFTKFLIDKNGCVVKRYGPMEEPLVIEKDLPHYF

The target of experiment [3] is Luciferin 4-monooxygenase (Photinus pyralis) (UniProt P08659). The experiment is described as follows: Primary firefly luciferase (FLuc) qHTS assay for identification of artifact compounds. (AID 1845220). Further: nearly all actives have a fitted effect of over 60% in size. The procedure, abridged: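 In this counter-screen for luciferase artifacts, test compounds met substrate (10 uM each luciferin and ATP) before 10 nM enzyme started the reaction. Light output was measured 5 min later.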

A short description of experiment [4]: Primary fluorescence-based thiol-reactive (MSTI) qHTS assay for identification of artifact compounds. (AID 1845221). Further: nearly all actives have a fitted effect of over 65% in size. Further: potency means the concentration at half of the fitted maximal effect.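 On activity change, negative = thiol reactive: series mostly up to about 54 µM; thiol-reactive compounds lower the probe fluorescence signal.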 The procedure, abridged:
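A multi-concentration qHTS design tested compounds against 4 uM MSTI, pH 7.4 phosphate-buffered saline. Plates were protected from light for 1 h at room temperature before imaging fluorescence.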

The subject of experiment [5] is Nanoluciferase (engineered Oplophorus gracilirostris luciferase). Kind of experiment: Primary Nanoluciferase (NLuc) qHTS assay for identification of artifact compounds. (AID 1845222).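 Further: NLuc secreted into diluted conditioned medium of S16 cells; series mostly up to about 54 µM; 0% = DMSO and -100% = no enzyme.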 The procedure, abridged:
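Using secreted nanoluciferase in S16 culture medium (0.22 um filtered, 1:55 dilution), compounds were preincubated 15 min at RT. Signal was generated with Nano-Glo reagent (1:100) over 5 min.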

Experiment [6] is described as follows: Primary redox qHTS assay for identification of artifact compounds. (AID 1845223).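 Further: 0% = DMSO and 100% = reference compound.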 The procedure, abridged: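 Amplex Red (25 uM) and HRP (250 mU/mL) in HBSS, with compounds for 15 min, then 250 uM DTT for 30 min, room temperature, dark. Fluorescence 525/598 nm read; normalized to DMSO and 10 uM DA3003; Hill fit.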

A number with no mark means an inactive call. Records with an inconclusive call do not appear. Active and inactive are the calls of the source. The call rests on the fitted dose curve; in most records, active means well fitted curve in the direction sought with a large enough effect; inconclusive means small, poorly fitted or top-dose-only effect, or another doubt; inactive means no such curve, though single readings can be large; an effect the other way counts as inactive or inconclusive.

Glutathione peroxidase 1 (Homo sapiens), sequence (P07203 whole entry, looked up): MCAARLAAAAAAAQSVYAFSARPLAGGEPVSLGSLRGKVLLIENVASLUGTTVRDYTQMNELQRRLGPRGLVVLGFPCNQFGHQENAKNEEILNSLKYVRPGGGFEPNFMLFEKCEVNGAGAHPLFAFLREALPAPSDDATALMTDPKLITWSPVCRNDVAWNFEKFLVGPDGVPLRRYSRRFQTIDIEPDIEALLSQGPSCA

In the case of `C/C=C(\C)C(=O)OC1C(C)C2(O)C3C=C(C)C(=O)C3CC(CO)=CC2C2C(C)(C)C12OC(C)=O` (stereo unspecified), the Potency entry in experiment [1], in experiment [2], in experiment [3], in experiment [4], in experiment [5] and in experiment [6] was “inactive” throughout.
As to `CC1=C2CC3C(CCC3(C)O)C(C)(O)CC2OC1=O` (stereo unspecified), the Potency entry in experiment [1], in experiment [2], in experiment [3], in experiment [5] and in experiment [6] was “inactive” throughout. In addition, the Potency in experiment [4] was 23.8 µM (active).
For `CC1(C)CC[C@]2(C(=O)O[C@@H]3O[C@H](CO)[C@@H](O)[C@H](O)[C@H]3O)CC[C@]3(C)C(=CCC4[C@@]5(C)CC[C@H](O[C@@H]6O[C@H](C(=O)O)[C@@H](O[C@@H]7O[C@H](CO)[C@@H](O)[C@H](O)[C@H]7O)[C@H](O)[C@H]6O)C(C)(C)C5CC[C@]43C)C2C1` (stereo partly specified), the Potency result in experiment [1] and in experiment [2] was “inactive” throughout. For the same compound, in experiment [3], the outcome is “inactive [at 11.6 µM]”. In addition, the activity change, negative = thiol reactive in experiment [4] was 348% [at 11.5 µM]. Further, in experiment [5], the activity, negative = inhibition was 4.13% [at 11.6 µM]. Besides, the redox activity (% of DA3003) in experiment [6] was 3.95% [at 11.5 µM].
On to `C/C=C/C1OC2=C(C(=O)OC2(C)O)C(O)C1O` (stereo unspecified), for which the Potency result in experiment [1], in experiment [2], in experiment [3], in experiment [4], in experiment [5] and in experiment [6] was “inactive” throughout.
With `Cc1cn(C[C@H](N)C(=O)O)c(=O)n(Cc2ccsc2C(=O)O)c1=O`, the Potency result in experiment [1], in experiment [2], in experiment [3], in experiment [4], in experiment [5] and in experiment [6] was “inactive” throughout.
`C[C@@H]1O[C@@H](OC[C@H]2O[C@@H](OCc3ccccc3)[C@H](O)[C@@H](O)[C@@H]2O)[C@H](O)[C@H](O)[C@H]1O`: the Potency result in experiment [1], in experiment [2], in experiment [3], in experiment [5] and in experiment [6] was “inactive” each time. Besides, the Potency in experiment [4] was 5.19 µM (active).
For the compound `CCC(C)C1NC(=O)C2C(C)CCN2C(=O)C(CC(O)CO)OC(=O)CCNC(=O)C(C)N(C)C(=O)C(C(C)C)N(C)C1=O` (stereo unspecified), the Potency entry in experiment [1], in experiment [2], in experiment [3], in experiment [4], in experiment [5] and in experiment [6] was “inactive” each time.
Turning to `CNC(=O)c1ccc2c(c1)CCO[C@H]2CCN1CCN(c2ccc(C(N)=O)cc2)CC1`, the Potency entry in experiment [1], in experiment [2], in experiment [3], in experiment [4], in experiment [5] and in experiment [6] was “inactive” throughout.
Consider `CC1(C)CC[C@]2(C(=O)O)CC[C@]3(C)C(=CCC4[C@@]5(C)C[C@@H](O)[C@H](O)[C@@](C)(CO)C5[C@H](O)C[C@]43C)[C@@H]2C1` (stereo partly specified), for which the Potency entry in experiment [1], in experiment [2], in experiment [3], in experiment [4], in experiment [5] and in experiment [6] was “inactive” each time.
As to `CC1CCCCCCCc2cc(O)cc(O)c2C(=O)O1` (stereo unspecified), the Potency result in experiment [1], in experiment [2], in experiment [3], in experiment [5] and in experiment [6] was “inactive” each time. Moreover, in experiment [4], the Potency is 26.7 µM (active).
Consider `CC1(C)CC[C@]2(C(=O)O)CC[C@]3(C)C(=CCC4[C@@]5(C)CC[C@H](O[C@@H]6O[C@H](C(=O)O)[C@@H](O)[C@H](O)[C@H]6O)C(C)(C)C5CC[C@]43C)C2C1` (stereo partly specified), for which the Potency entry in experiment [1], in experiment [2], in experiment [3], in experiment [4], in experiment [5] and in experiment [6] was “inactive” throughout.
Turning to `CC1CCC2C(C)(C)C(O)C(O)CC2(C)C12Cc1c(O)cc(CO)c(C=O)c1O2` (stereo unspecified), the Potency entry in experiment [1], in experiment [2], in experiment [3], in experiment [4], in experiment [5] and in experiment [6] was “inactive” each time.
Turning to `CC1=C2CC(=O)C(C)CC/C=C(\C)CC2OC1=O` (stereo unspecified), the Potency entry in experiment [1], in experiment [2], in experiment [3], in experiment [4], in experiment [5] and in experiment [6] was “inactive” each time.
As to `C=C1CC[C@@H]2[C@@](C)(CO[C@@H]3O[C@H](CO)[C@@H](O)[C@H](O)[C@H]3O)[C@H](O)CC[C@@]2(C)[C@@H]1CC/C(C)=C/CO[C@@H]1O[C@H](CO)[C@@H](O)[C@H](O)[C@H]1O`, the Potency entry in experiment [1], in experiment [2], in experiment [3], in experiment [4], in experiment [5] and in experiment [6] was “inactive” each time.
Turning to `COC(=O)C(CC1(O)c2ccccc2N2C(=O)C(C)(C)N(O)C21)n1cnc2ccccc2c1=O` (stereo unspecified), the Potency entry in experiment [1], in experiment [2], in experiment [3], in experiment [4], in experiment [5] and in experiment [6] was “inactive” each time.
For `O=C(/C=C/c1ccc(O)c(O)c1)O[C@H]1[C@H](OC2CCCCC2O)O[C@H](CO)[C@@H](O)[C@@H]1O` (stereo partly specified), the Potency result in experiment [1], in experiment [2], in experiment [3], in experiment [5] and in experiment [6] was “inactive” throughout. Further, the Potency in experiment [4] was 2.07 µM (active).
As to `Cc1cc(O[C@@H]2O[C@H](COC(=O)CC(=O)O)[C@@H](O)[C@H](O)[C@H]2O)c(C(C)C)cc1O`, the Potency result in experiment [1], in experiment [2], in experiment [3], in experiment [5] and in experiment [6] was “inactive” each time. For the same compound, the Potency in experiment [4] was 5.19 µM (active).
As for `C=C1CC[C@@]2(OC1)O[C@H]1CC3C4CC=C5C[C@@H](O[C@@H]6O[C@@H](C)[C@H](O)[C@@H](O)[C@H]6O)C[C@@H](O[C@@H]6O[C@H](C)[C@H](O)[C@H](O)[C@H]6O[C@@H]6O[C@@H](C)[C@H](O)[C@@H](O)[C@H]6O)[C@]5(C)C4CC[C@]3(C)[C@H]1[C@@H]2C` (stereo partly specified), the Potency result in experiment [1] and in experiment [2] was “inactive” each time. Besides, in experiment [3], the outcome is “inactive [at 11.6 µM]”. Further, the activity change, negative = thiol reactive in experiment [4] was 170% [at 11.5 µM]. Moreover, the activity, negative = inhibition in experiment [5] was -0.58% [at 11.6 µM]. The redox activity (% of DA3003) in experiment [6] was 1.1% [at 11.5 µM].
As to `CC(O)C1NC(=O)C2CCCN2C1=O` (stereo unspecified), the Potency entry in experiment [1], in experiment [2], in experiment [3], in experiment [4], in experiment [5] and in experiment [6] was “inactive” in each case.
As to `CC(C)c1ccc2c(c1)[C@H](O)CC1[C@@](C)(C(=O)O)CCC[C@]21C` (stereo partly specified), the Potency entry in experiment [1], in experiment [2], in experiment [3], in experiment [4], in experiment [5] and in experiment [6] was “inactive” throughout.
For `O=C(O)c1ccncc1Nc1nn(CCN2CCC(F)(F)CC2)c2ccc(F)cc12`, the Potency result in experiment [1], in experiment [2], in experiment [3], in experiment [5] and in experiment [6] was “inactive” throughout. For the same compound, the Potency in experiment [4] is 1.34 µM (active).
